{
  "source": "PubChem BioAssay (NCI)",
  "note": "The panel holds about 83,000 compounds, 20% with a hit somewhere; the sample as a whole holds those more often.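 Activity criterion: percent growth below 10, measured after cells in 96-well plates were exposed to a single compound concentration for 48 hours.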 Values without a mark were called inactive. Active and inactive are the calls of the source.",
  "data": [
    {"system": "RPMI-8226 leukemia", "assay": "NCI-60 one-dose screen, 48 h (100 = growth as untreated, 0 = no growth, -100 = all killed)", "settings": "10 µM", "values": [
      {"smiles": "O=C(Nc1ccccc1)Oc1cccc2cccnc12", "growth": "76.2%"},
      {"smiles": "O=c1[nH]c(-c2ccccn2)nc2sc3c(c12)CCCCCC3", "growth": "39.4%"},
      {"smiles": "CC(=O)N(CC(O)CO)c1c(I)c(C(=O)NCCO)c(I)c(C(=O)NCC(O)CO)c1I", "note": "(centres undefined)", "growth": "102%"},
      {"smiles": "COc1ccc(-c2nc3sc(C)nn3c2-c2nc3cc(C)c(C)cc3[nH]2)cc1", "growth": "83.3%"},
      {"smiles": "O=C(C[Si](CC(=O)c1cccc(C(F)(F)F)c1)CC(=O)c1cccc(C(F)(F)F)c1)c1cccc(C(F)(F)F)c1", "growth": "4.44% (active)"},
      {"smiles": "Cc1ccc(C2SCC(=O)N2NC(=O)c2[nH]c3ccc(F)cc3c2-c2ccccc2)cc1", "note": "(centres undefined)", "growth": "86.7%"},
      {"smiles": "CCCCCCCCCCCCSC1=CC(=O)C=CC1=O", "growth": "-8.18% (active)"},
      {"smiles": "O=C1/C(=C/c2ccc(Oc3ccccc3)cc2)N=C(c2ccccc2)N1CCc1cccs1", "growth": "69.7%"},
      {"smiles": "COc1ccc(Nc2[nH]n(C3=Nc4ccccc4Sc4ccccc43)c(=O)c2C#N)cc1", "growth": "37%"},
      {"smiles": "FC(F)(F)c1cc(CNc2ncc(Br)c(Cl)n2)cc(C(F)(F)F)c1", "growth": "88.5%"},
      {"smiles": "COc1cc(CNCCCN2C(=O)c3ccc4c5c(ccc(c35)C2=O)C(=O)N(CCCNCc2cc(OC)c(OC)c(OC)c2)C4=O)cc(OC)c1OC", "growth": "-18.5% (active)"},
      {"smiles": "CCCCc1ccc(C(O)(CCN2CC3CCC(CC3)C2)c2ccccc2)cc1", "note": "(centres undefined)", "growth": "72.2%"},
      {"smiles": "CC(C)NCC(O)COc1ccc(CCOCC2CC2)cc1", "note": "(centres undefined)", "growth": "99.1%"},
      {"smiles": "Oc1cccc(Nc2nc(-c3ccccn3)cs2)c1", "growth": "81.9%"}
    ]}
  ]
}
